Values without a mark were called inactive. Activity calls are given as the source filed them. Rule as the data show it, unless noted: active = inhibition above about 33%; inactive = the rest.
Columns and labels:
[1] = StAR promoter reporter inhibitors, counter-screen for LRH-1 inverse agonist project, cell-based, luminescence, high throughput (AID 651611; in the data active = inhibition above about 28%); conditions: StAR promoter luciferase reporter counterscreen, at 3.6 µM, hits give high values
[2] = biological target: Nuclear receptor subfamily 5 group A member 2 (Homo sapiens) (UniProt O00482); test: NR5A2 activity suppression in reporter cells – cell-based, luminescence, confirmation (AID 651613; in the data active = inhibition above about 42%;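 also: HEK293T cells co-transfected with LRH-1 and StAR promoter luciferase reporter; 0% = vehicle wells and 100% = parental cells lacking receptor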); conditions: cell-based LRH-1 luciferase reporter, inverse agonism; at 3.6 µM; hits give high values
Nuclear receptor subfamily 5 group A member 2 (Homo sapiens), sequence (O00482 whole entry, looked up): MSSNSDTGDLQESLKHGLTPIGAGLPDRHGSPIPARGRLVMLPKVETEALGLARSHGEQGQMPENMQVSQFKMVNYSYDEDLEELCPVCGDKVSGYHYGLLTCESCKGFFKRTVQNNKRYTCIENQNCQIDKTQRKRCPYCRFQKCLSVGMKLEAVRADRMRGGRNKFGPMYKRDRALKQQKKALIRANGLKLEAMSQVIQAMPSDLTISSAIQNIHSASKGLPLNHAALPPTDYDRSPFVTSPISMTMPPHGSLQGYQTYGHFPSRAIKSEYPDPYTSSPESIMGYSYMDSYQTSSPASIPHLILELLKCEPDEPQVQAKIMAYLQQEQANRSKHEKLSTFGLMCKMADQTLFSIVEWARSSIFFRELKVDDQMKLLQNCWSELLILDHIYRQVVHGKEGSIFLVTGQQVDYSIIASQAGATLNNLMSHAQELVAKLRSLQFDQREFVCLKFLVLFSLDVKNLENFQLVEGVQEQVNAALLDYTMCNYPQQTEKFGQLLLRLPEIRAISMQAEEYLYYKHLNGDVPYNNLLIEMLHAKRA

[3] = biological target: Steroidogenic factor 1 (Homo sapiens) (UniProt Q13285); test: inverse agonism at SF1 nuclear receptor – cell-based, luminescence, high throughput, counter-screen for LRH-1 inverse agonist project (AID 651614; in the data active = inhibition above about 44%;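 also: cells cotransfected with StAR promoter reporter and SF1 expression vector; 0% = vehicle on cells with receptor and 100% = vehicle on cells lacking receptor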); conditions: cell-based SF1 luciferase reporter, at 3.6 µM, hits give high values
Steroidogenic factor 1 (Homo sapiens), sequence (Q13285 whole entry, looked up, the tested form may be a part): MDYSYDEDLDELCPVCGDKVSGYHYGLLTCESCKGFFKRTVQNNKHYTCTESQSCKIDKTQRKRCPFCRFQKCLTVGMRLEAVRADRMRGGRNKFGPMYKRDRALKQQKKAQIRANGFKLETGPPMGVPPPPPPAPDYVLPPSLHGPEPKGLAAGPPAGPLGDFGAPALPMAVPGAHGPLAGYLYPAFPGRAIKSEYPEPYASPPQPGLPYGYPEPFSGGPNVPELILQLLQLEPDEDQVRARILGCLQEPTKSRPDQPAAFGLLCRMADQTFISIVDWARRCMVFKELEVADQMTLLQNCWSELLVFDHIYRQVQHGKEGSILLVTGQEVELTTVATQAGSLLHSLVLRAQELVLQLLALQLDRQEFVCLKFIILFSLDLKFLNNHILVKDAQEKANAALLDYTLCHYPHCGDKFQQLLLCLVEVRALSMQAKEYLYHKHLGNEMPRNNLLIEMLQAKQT

[4] = compounds suppressing VP16-driven luciferase signal – cell-based, luminescence, high throughput, counter-screen for LRH-1 inverse agonist project (AID 651615); conditions: Gal4-VP16 luciferase reporter cells, at 3.6 µM, hits give high values

| Structure (SMILES) | inhibition [1] | inhibition [2] | inhibition [3] | inhibition [4] |
| --- | --- | --- | --- | --- |
| Cn1ncc(Cl)c1C(=O)NCc1ccc2c(c1)OCO2 | -2.54% | 45.4% (active) | 50.1% (active) | 15.7% |
| O=C(N/N=C/c1c[nH]c2ccccc12)c1[nH]c2ccc(Br)cc2c1-c1ccccc1 | 52.3% (active) | 38% | 57% (active) | 33.6% (active) |
| CCOCC(=O)Nc1cccc(C(=O)OCC)c1 | -6.06% | 36.9% | 28.2% | 2.72% |
| O=C(Nc1ccc(Nc2ccccc2)cc1)c1cc([N+](=O)[O-])ccc1Cl | 6% | 52.7% (active) | 53.4% (active) | 9.35% |
| O=C(COc1cc2oc(=O)cc(-c3ccccc3)c2cc1Cl)NCCN1CCOCC1 | 10.4% | 40.5% | 35.4% | -2.31% |
| COc1ccc(CCNC(=O)CN2C(=O)C3(OCCCO3)c3ccccc32)cc1OC | 11.2% | 45.7% (active) | 52.5% (active) | -9.46% |
| O=C(CN1C(=O)NC2(CCCCCC2)C1=O)Nc1ccc([N+](=O)[O-])cc1 | 25.1% | 63.1% (active) | 59.6% (active) | 9.06% |
| CC(=O)Nc1ccc(NC(=O)COC(=O)c2cc(S(=O)(=O)N3CCCC3)ccc2O)cc1 | 21% | 58.9% (active) | 61.4% (active) | -14.8% |
| CN(C)c1ccc(NC(=O)CN2CCC(NC(=O)C3CCCCC3)CC2)cc1 | 12.2% | 62.6% (active) | 54.1% (active) | -3.68% |
| Cc1cccc(NC(=O)c2ccc([N+](=O)[O-])o2)c1C | 24.6% | 64.2% (active) | 60.4% (active) | -8.95% |
| Cc1cc(NC(=O)C(Cl)Cl)cc2c1OCO2 | 10.4% | 59.2% (active) | 45.6% (active) | -10.1% |
| Cc1ccccc1Oc1nc2c(C)cccn2c(=O)c1/C=C(\C#N)C(=O)NC1CCS(=O)(=O)C1 (stereo unspecified) | 8.01% | 52.6% (active) | 51.3% (active) | 18.6% |
| COc1ccnc(Oc2ccccc2)c1C(=O)N/C=N/OCc1ccccc1F | 12.8% | 56.9% (active) | 48.8% (active) | -12.9% |
| CC(=O)c1ccc(OC(C)C(=O)OCC(=O)NCCc2ccccc2)cc1 (stereo unspecified) | -2.97% | 47.1% (active) | 40.7% | 7.05% |
| COc1cc(-c2cc(C(=O)Nc3ccncc3)c3ccccc3n2)cc(OC)c1OC | 28.4% (active) | 40.9% | 40.5% | -10.9% |
| CC(C(=O)OCC(=O)Nc1ccc2c(c1)OCO2)N1C(=O)c2ccccc2C1=O (stereo unspecified) | -2.26% | 49.2% (active) | 48.2% (active) | -12.4% |
| Cc1cccc(NC(=O)COC(=O)Cc2cccs2)c1C | 0.39% | 53.8% (active) | 46.9% (active) | 14.1% |
| COc1ccc(NC(=O)COc2ccc(N(C)S(=O)(=O)c3ccc(Cl)cc3)cc2)cc1OC | 18.5% | 67.1% (active) | 51.7% (active) | 51.1% (active) |
| Cc1c(Cl)cccc1NC(=O)CS(=O)(=O)c1ccccc1 | 13.4% | 55.1% (active) | 55.5% (active) | -1.09% |
| COc1cc2cc(C(=O)NC(C)c3cccc4ccccc34)c(N)nc2cc1OC (stereo unspecified) | 34.5% (active) | 43.9% (active) | 59.1% (active) | 23.9% |
| c1ccc(-c2nc(N3CCCCCC3)c3ccccc3n2)nc1 | 24.7% | 63.5% (active) | 74.8% (active) | 39.3% (active) |
| CN(CCc1ccccc1)C(=O)c1ccc(NC(=O)Cc2ccc(NC(=O)C3CCCN(C(=O)CCc4ccccc4)C3)cc2)cc1 (stereo unspecified) | 30.9% (active) | 62.4% (active) | 64.5% (active) | 59.8% (active) |
| Cc1cccnc1NC(=O)c1ccc([N+](=O)[O-])o1 | 12.3% | 52.7% (active) | 57.8% (active) | 1.88% |
| COc1cc2c3c(cccc3c1)C(=O)N(CCN1CCCC1)C2=O | 12.7% | 72.8% (active) | 49.7% (active) | 70.9% (active) |
